# Plk1 PBD FP – inhibitors of human Plk1 polo box domain binding; actives 0.13% (n = 97,000); Plk1 PBD phosphopeptide binding, fluorescence polarization; AID 693; inhibition, %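 (tested at about 20 µM)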; P53350; in the data active = inhibition above about 34%, passing the limit was not always enough
# PLK1 kinase inh – inhibitors of human PLK1 kinase | AID 619 | recombinant PLK1 kinase, TR-FRET peptide phosphorylation | P53350 | inhibition, % at 10 µM | actives 0.53% (n = 97,000);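 active = inhibition of 50% or more in the single-concentration screen; inactive = inhibition below 50%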;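 note: 0% = DMSO max control and 100% = H-89 dihydrochloride min control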
# PTK2B oligo ant – blocks oligomerization of human Pyk2 in cells | z-score (the deposit names both 25 µM and 10 µM) | Q293 cells, Pyk2 FERM NanoBiT luminescence; hits give low values | actives 0.83% (n = 99,000) | Q14289;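 active = Z-score of -3 or lower, scaled per plate to the spread of control and sample wells; inactive = z-score above -3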;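 note: negative z-score means lost luminescence so less FERM oligomerization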
# PTPN22 inh 2 – blocks human PTPN22 phosphatase activity; AID 640; recombinant LYP catalytic domain, DiFMUP fluorescence; actives 0.21% (n = 96,000); Q9Y2R2; inhibition, % at 2 µM;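 active = inhibition at 2 µM at or above a set limit, the screen mean plus 3 SD, cut at about 24% in these data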;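 note: 0% = DMSO with enzyme and 100% = enzyme fully blocked by orthovanadate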
# Target sequence (Q9Y2R2 whole entry, looked up, the tested form may be a part): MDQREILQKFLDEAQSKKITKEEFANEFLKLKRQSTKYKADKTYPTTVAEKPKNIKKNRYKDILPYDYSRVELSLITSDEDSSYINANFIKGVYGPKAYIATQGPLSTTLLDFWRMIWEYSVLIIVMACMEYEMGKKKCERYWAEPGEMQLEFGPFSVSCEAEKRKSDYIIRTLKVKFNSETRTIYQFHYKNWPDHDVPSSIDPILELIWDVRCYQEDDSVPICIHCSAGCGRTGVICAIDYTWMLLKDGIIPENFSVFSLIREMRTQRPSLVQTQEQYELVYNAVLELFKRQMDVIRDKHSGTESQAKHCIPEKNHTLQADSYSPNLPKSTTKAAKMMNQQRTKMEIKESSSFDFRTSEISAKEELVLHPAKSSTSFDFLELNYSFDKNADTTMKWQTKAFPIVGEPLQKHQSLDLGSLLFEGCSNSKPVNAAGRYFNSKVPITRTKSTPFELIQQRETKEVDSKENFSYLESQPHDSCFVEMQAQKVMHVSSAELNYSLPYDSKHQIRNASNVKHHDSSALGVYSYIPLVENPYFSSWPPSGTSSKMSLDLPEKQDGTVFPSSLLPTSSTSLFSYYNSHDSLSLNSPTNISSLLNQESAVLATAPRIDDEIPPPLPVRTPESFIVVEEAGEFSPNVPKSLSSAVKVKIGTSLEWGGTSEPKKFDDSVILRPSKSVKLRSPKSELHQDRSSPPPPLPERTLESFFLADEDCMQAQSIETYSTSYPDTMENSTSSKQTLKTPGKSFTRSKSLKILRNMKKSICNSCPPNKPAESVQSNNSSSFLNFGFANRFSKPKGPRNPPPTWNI
# LYP act – LYP (human) phosphatase activation | Q9Y2R2 | recombinant LYP, DiFMUP fluorescence; 0 = plate median, 100 = signal doubled | activation, % at 2 µM | actives 0.11% (n = 96,000) | AID 697;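 active = activation at 2 µM above a set limit, the mean plus 5 SD, cut at about 37% in these data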
# Active calls of the source: *; · = no result shown. Most compounds without a hit are left out; they make up all but 1.7% or so of the library.
SMILES,Plk1 PBD FP,PLK1 kinase inh,PTK2B oligo ant,PTPN22 inh 2,LYP act
Cc1nn(C)c(C)c1CNC(=O)c1cnn2c1NC(c1ccccc1)CC2C(F)(F)F (stereo not given),-21.4,-11.6,-1.05,-3.8,3.1
CCOc1ccc2nc(SCC(=O)Nc3ccc4c(c3)OCCO4)[nH]c2c1,-5.9,-10.8,-2.61,3.5,-0.6
CC(C)C(CCNC(=O)CC(Cc1ccccc1)c1ccco1)c1ccco1 (stereo not given),-20.4,-8.9,-0.29,24.1*,-21.2
COc1ccc(S(=O)(=O)Nc2ccc(C(F)(F)F)cc2)cc1OC,3.0,-7.4,-3.38*,8.5,-8.0
Cc1sc(NC(=O)c2ccco2)c(C(c2cccnc2)N2CCC(C)CC2)c1C (stereo not given),9.8,-14.7,-4.28*,11.5,-8.5
Cc1ccc(CCNC(=O)CS(=O)Cc2nc(-c3cccc(C)c3)oc2C)cc1 (stereo not given),-12.5,61.5*,·,·,·
CCCOc1ccc(OC(=O)c2ccc(Br)o2)cc1,-5.6,0.3,0.61,-6.6,3.3
Cc1ccc(C(=O)C(OC(=O)CNC(=O)c2ccc(Cl)cc2)c2ccccc2)cc1 (stereo not given),22.3,-8.8,-0.63,0.6,-0.1
CCOc1ccc(-c2[nH]ncc2Oc2ccccc2OCC)c(O)c1,8.6,-7.7,-1.71,0.9,-1.5
O=C(Nc1nccs1)C1Cc2ccccc2CN1S(=O)(=O)c1ccc(F)cc1 (stereo not given),-7.5,-7.4,-1.66,-3.3,6.9
Cc1c(C(=O)C(=O)NCCc2ccc(S(N)(=O)=O)cc2)c2ccccc2n1C,·,·,0.57,·,·
CCOc1ccc(OCC)c(S(=O)(=O)NCc2ccccn2)c1,13.6,-9.8,1.29,-6.1,3.2
COC(=O)CSc1nc2c(c(=O)[nH]c(=O)n2C)n1CCC(C)C,-2.5,-9.2,0.8,-3.1,3.7
COCc1cc(C)nc(Nc2ccccc2C)c1C#N,-14.3,-12.1,0.57,26.0*,-26.5
O=C(CSc1ncnc2c1oc1ccccc12)NCc1ccco1,-5.0,-5.9,0.41,6.8,-3.0
CCCOc1ccc(/C(O)=C2/C(=O)C(=O)N(CCCN3CCOCC3)C2c2ccncc2)cc1 (stereo not given),·,9.4,·,·,·
O=C(O)c1ccccc1SC1CC(=O)N(C2CCCCC2)C1=O (stereo not given),-4.9,69.2*,·,·,·
CCOC(=O)c1nn(-c2ccccc2F)c(C)c1C(C)=O,0.0,-7.8,-0.08,-11.0,13.0
COc1cc(/C=C(\C#N)c2nc3ccccc3[nH]2)ccc1Oc1ccc([N+](=O)[O-])cn1,-34.9,-0.7,-3.34*,5.3,-0.3
Cc1cc(C)cc(N=c2c([N+](=O)[O-])nn(-c3cccc(Cl)c3)n2O)c1,33.8,2.2,-0.62,-6.1,8.7
CCOc1ccccc1-n1c(SCC(=O)NC2CCCC2)nnc1-c1ccoc1C,5.7,-13.6,-0.88,7.7,-3.8
Cc1ccc(OCCSc2ncnc3nc[nH]c23)cc1,-9.7,55.8*,-0.73,5.1,-4.6
CC(=C/c1ccccc1)/C=N/n1c(-c2ccco2)n[nH]c1=S,11.5,-3.6,0.03,19.9,-16.8
C=C(C)COc1ccc(-c2[nH]ncc2-c2ccccc2OC)c(O)c1,3.6,-1.9,-2.05,-1.6,1.0
COc1cc(/C=N/N(C)c2ccccc2)cc(Cl)c1O,-16.6,2.3,-3.05*,4.7,-3.3
SMILES,Plk1 PBD FP,PLK1 kinase inh,PTK2B oligo ant,PTPN22 inh 2,LYP act
CCCC1=C(C(=O)OCC)C(c2ccc(N(C)C)cc2)n2ncnc2N1 (stereo not given),18.9,2.7,-1.32,-0.1,-0.6
O=C(CCc1ccccc1)Nc1nnc(-c2cccs2)o1,-20.8,61.5*,·,·,·
Cc1c(C(=O)OC2CCCCC2)sc2nc[nH]c(=O)c12,-1.3,68.3*,-0.2,-3.6,2.7
CCCCSc1nnc(-c2cc(Br)ccc2N)c(=O)[nH]1,-2.7,-15.4,-0.53,16.4,-19.2
O=C(Nc1nnc(-c2cccs2)o1)c1cccc(C(F)(F)F)c1,12.4,60.7*,·,·,·
CC(C)c1ccc(C2C3=C(CC(C)(C)CC3=O)NC3=C2C(=O)c2ccccc23)cc1 (stereo not given),-33.9,-8.6,-3.03*,7.1,-4.6
CC1CC(C)CN(S(=O)(=O)c2ccc(C(=O)Nc3nnc(-c4cccs4)o3)cc2)C1 (stereo not given),-15.0,-2.8,-4.47*,-5.6,2.4
CC(C)(C)C1CCc2c(sc(NC(=O)c3cccs3)c2C(N)=O)C1 (stereo not given),3.1,-10.1,-0.21,-5.0,1.9
COc1ccc(CCN2C(=O)c3[nH]nc(-c4ccccc4O)c3C2c2ccccc2)cc1OC (stereo not given),0.6,3.5,-3.11*,-13.4,11.0
O=C(Nc1nnc(C2CC2)s1)C1Cc2ccccc2CN1S(=O)(=O)c1ccccc1F (stereo not given),-3.3,-8.7,-3.73*,12.5,-10.3
O=c1cc2[nH]c3ccccc3c(=O)n2nc1-c1ccccc1,12.9,-4.4,-3.09*,1.8,1.2
CCOC(=O)Nc1sc(C)nc1-c1ccccc1,-5.3,-13.0,0.91,-11.0,7.3
CC(C)(C)c1cc(NCCCn2ccnc2)n2ncc(-c3ccc(Cl)cc3)c2n1,14.1,-14.4,1.22,37.5*,-35.8
COc1ccccc1CN(Cc1nc2ccccc2c(=O)[nH]1)C(=O)Nc1cccc(C)c1,1.5,5.9,-0.63,0.7,1.4
O=c1[nH]c(=O)n(-c2ccccc2)c2c1C(C(F)(F)F)(C(F)(F)F)N=C(CCC1CCCCC1)N2,·,·,-3.6*,·,·
O=c1[nH]c(=O)n(Cc2ccco2)c2c1C(C(F)(F)F)(C(F)(F)F)N=C(CCC1CCCCC1)N2,-5.3,-12.9,-4.06*,-1.4,3.2
CCCCn1nc(C(=O)O)ccc1=O,-5.0,-3.6,0.92,10.1,-9.8
COCCCN1C(=O)c2[nH]nc(-c3ccccc3O)c2C1c1ccc(Cl)cc1 (stereo not given),-17.1,-11.4,-2.22,1.3,-0.1
CCOC(=O)c1sc(NC(=O)c2cc(-c3ccccc3C)nc3ccccc23)c(C#N)c1C,4.0,-5.3,-3.69*,5.6,-2.7
Cc1nnc(NC(=O)CSc2nc3c(c(=O)n2C)SC(C)C3)s1 (stereo not given),13.2,-6.4,·,-5.4,4.3
CCC(=O)Nc1sc2c(c1C(N)=O)CCC2,-20.2,5.0,0.66,-1.7,-0.1
COc1cccc(-c2nnc(SCC(=O)Nc3cc(C)on3)n2C)c1,-5.3,-5.4,0.81,0.9,0.6
CCCCNC(=O)CS(=O)Cc1nc(-c2cccs2)oc1C (stereo not given),2.8,58.6*,·,·,·
CC1CCCCC12NC(=O)N(CC(=O)NC(=O)NCc1ccco1)C2=O (stereo not given),-18.5,-11.0,0.55,-12.8,11.2
CCOC(=O)Nc1nc(-c2ccccc2)c(C(=O)c2ccc(Cl)cc2)s1,14.6,-20.2,-3.4*,-14.1,10.8
CCC(Sc1nc2n[nH]c(C)c2c(=N)n1-c1cccc(Cl)c1C)C(=O)N(CC)CC (stereo not given),15.1,-10.7,-3.03*,5.0,-7.0
Cc1ccc(C2CC(C(F)(F)F)n3nc(C(=O)NCc4c(C)nn(C)c4C)c(Cl)c3N2)cc1 (stereo not given),-10.3,-11.7,-3.47*,-3.8,2.3
O=C(CSc1nc(-c2ccco2)cc(C(F)(F)F)n1)NC1CCCC1,17.6,68.5*,·,·,·
